The text below walks through data of PubChem BioAssay AID540336 (Broad Institute, 2011).

Each structure is given as a SMILES string. Among all 330,000 compounds or so, about 520 (0.16%) were called active. This excerpt belongs to a sample that is enriched for actives. Values without a mark were called inactive.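 How the source made its calls: active means inhibition of at least 50% in every replicate; inconclusive means best replicate reaches 50% inhibition but some replicates fall short; inactive means the rest.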

The target in this assay is Histone acetyltransferase RTT109 (Candida albicans (strain SC5314 / ATCC MYA-2876)) (UniProt Q5AAJ8). Kind of assay: Rtt109-Vps75 histone acetyltransferase blockade – biochemical, ThioGlo CoA-SH fluorescence, plate reader, primary screen (AID 540336). Particulars: purified Rtt109/Vps75, ThioGlo CoA-SH fluorescence, 4 h; at 34.9 µM; stronger effect = higher value.
Sequence of Histone acetyltransferase RTT109 (Candida albicans (strain SC5314 / ATCC MYA-2876)) (Q5AAJ8 whole entry, looked up): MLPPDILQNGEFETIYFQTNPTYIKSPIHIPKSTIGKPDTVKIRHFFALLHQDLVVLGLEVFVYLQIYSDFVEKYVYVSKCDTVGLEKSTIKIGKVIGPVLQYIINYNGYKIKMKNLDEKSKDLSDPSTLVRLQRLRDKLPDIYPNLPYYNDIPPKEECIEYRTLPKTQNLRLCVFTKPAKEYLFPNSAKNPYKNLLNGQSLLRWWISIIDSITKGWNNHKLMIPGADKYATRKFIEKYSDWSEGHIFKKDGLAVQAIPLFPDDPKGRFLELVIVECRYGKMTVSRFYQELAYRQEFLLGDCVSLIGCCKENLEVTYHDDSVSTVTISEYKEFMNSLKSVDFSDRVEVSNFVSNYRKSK
Broadly, the inhibition is the change of the read-out against control, counted positive when it falls. `CCCCCCCCCCCCn1ccc(=N)cc1`: the inhibition was 64.2% (active).
For the compound `CCC(C)(O)C(=O)OC1C(=O)OC2CC3C(C)=CC(=O)C(O)C3(C)C3C4(O)OCC23C1C(C)C4O` (stereo not given), the inhibition is 11.1%.
Take `O=C(c1ccccc1)C(O)(CN1CCCCC1)c1ccccc1` (stereo not given): the inhibition was -0.455%.
Then `CC(=O)OC1C2(CC3N4C(=O)C5(CO)SSC4(CC31O)C(=O)N5C)OC(C)C(C)(C)C2=O` (stereo not given), with -1.66%.
Then `COC1C(O)C(C)OC(OC2CCC3(C=O)C(CCC4C3CCC3(C)C(C5=CC(=O)OC5)CCC43O)C2)C1O` (stereo not given), with 9.01%.
